Among the data in PubChem BioAssay are fold change permeability values, retold here.

The structures appear in SMILES notation. A number with no mark means an inactive call. The source made the active and inactive calls. No stated cut-off is given here; in the data, active means fold change permeability below about 0.7 or above about 1.3; inactive means in between.

A short description of this test: modulators of brain endothelial barrier permeability, primary screen, cell-based, FITC-avidin fluorescence, HTS (AID 1963498). Further: test concentration not given here. Particulars: actives lie on both sides.
Turning to `Clc1ccc(N2CCN(Cc3c[nH]c4ncccc34)CC2)cc1`, the fold change permeability is 1.4 (active).

For `COc1cccc(OC)c1OCCNCC1CSc2ccccc2O1` (centres undefined), the fold change permeability was 1.1.

On to `CC(C)COCC(CN(Cc1ccccc1)c1ccccc1)N1CCCC1` (centres undefined), for which the fold change permeability was 1.

Take `O=C(O)CN(CCN(CC(=O)O)CC(=O)O)CCN(CC(=O)O)CC(=O)O`: the fold change permeability was 1.

On to `Cc1cc(C)c(/C=C2\C(=O)Nc3ccccc32)[nH]1`, for which the fold change permeability is 23.2 (active).

For the molecule `CCN(Cc1cccnc1)C(=O)CN(c1ccc(OC)nc1)S(=O)(=O)c1ccccc1C`, the fold change permeability is 1.9 (active).

Turning to `COc1ccc(S(=O)(=O)N(CC(=O)NO)CC(C)C)cc1`, the fold change permeability is 1.1.

With `CCN(CC)CCNC(=O)c1ccc(NC(C)=O)cc1`, the fold change permeability is 1.1.

As for `CCN(CC)CCn1c(=O)c(Cc2ccc(OC)cc2)nc2ccccc21`, the fold change permeability was 0.7 (active).

As for `C=Cc1c(C)c2cc3[nH]c(cc4nc(cc5nc(cc1[nH]2)C(C)=C5CCC(=O)O)C(CCC(=O)O)=C4C)c(C)c3C=C`, the fold change permeability is 1.

For `FC(F)(F)c1ccccc1-n1ccnc1`, the fold change permeability was 1.2.

For `NCCOc1cc(C(=O)Nc2cc(OCCN)c3ccccc3n2)nc(C(=O)Nc2cc(OCCN)c3ccccc3n2)c1`, the fold change permeability was 0.9.

Turning to `Oc1ccccc1-c1cc(-c2ccccc2F)[nH]n1`, the fold change permeability was 1.

`COC(=O)C1=C(C)NC(C)=C(C(=O)O[C@@H]2CCCN(Cc3ccccc3)C2)[C@@H]1c1cccc([N+](=O)[O-])c1`: the fold change permeability was 1.4 (active).

For `CC(=O)Oc1cc(C(C)C)c(OCCN(C)C)cc1C`, the fold change permeability is 0.8.

As for `CNCCC(Oc1ccccc1C)c1ccccc1` (centres undefined), the fold change permeability was 0.7 (active).

`CC(=O)[C@]1(O)Cc2c(O)c3c(c(O)c2[C@@H](O[C@H]2C[C@H](N)[C@H](O)[C@H](C)O2)C1)C(=O)c1ccccc1C3=O`: the fold change permeability is 3.4 (active).

`CCCC(=O)NCCc1csc(-c2ccc(Cl)cc2)n1`: the fold change permeability is 1.5 (active).

Consider `Cn1cnc2c1c(=O)[nH]c(=O)n2C`, for which the fold change permeability is 1.3 (active).

Turning to `O=c1c2ccccc2[nH]c(=S)n1CCN1CCC(=C(c2ccc(F)cc2)c2ccc(F)cc2)CC1`, the fold change permeability was 1.6 (active).

Turning to `COc1cc(CNC(=O)CCCCCCC(C)C)ccc1O`, the fold change permeability was 0.7 (active).

Take `c1ccc(CN2CCC3(CCCc4ccccc43)CC2)cc1`: the fold change permeability is 1.6 (active).

`CC(=O)SCC[N+](C)(C)C`: the fold change permeability was 0.8.

For `O=c1cc2c(=O)oc3cc(O)c(O)oc3c2c(O)c1O`, the fold change permeability is 1.9 (active).

`COc1cc(/C=C/C(=O)N2CCN(CC(=O)N3CCCC3)CC2)cc(OC)c1OC`: the fold change permeability was 1.

With `Clc1ccccc1C(c1ccccc1)(c1ccccc1)n1ccnc1`, the fold change permeability was 1.2.

For the molecule `COc1ccc2[nH]cc(CCNC(C)=O)c2c1`, the fold change permeability is 0.8.

For `CN1CCN(C2Cc3ccccc3Sc3ccc(Cl)cc32)CC1` (centres undefined), the fold change permeability was 1.2.

Turning to `NC(Cc1ccc(Cl)cc1)C(=O)O` (centres undefined), the fold change permeability is 0.9.

Regarding `Nc1nc(Cl)nc2c1ncn2[C@@H]1O[C@H](CO)[C@@H](O)[C@H]1O`, the fold change permeability was 0.9.

For the molecule `O=c1[nH]c2cc(C(F)(F)F)ccc2n1-c1cc(C(F)(F)F)ccc1O`, the fold change permeability was 1.3 (active).

Turning to `COc1cc(CC(=O)O)ccc1O`, the fold change permeability was 1.1.

For `N[C@@H](CCCC(=O)O)C(=O)O`, the fold change permeability was 1.1.

Take `CC(C)(Oc1ccc(CCNC(=O)c2ccc(Cl)cc2)cc1)C(=O)O`: the fold change permeability was 0.9.

Regarding `CCC(=O)OCC(=O)[C@@]1(OC(=O)CC)[C@H](C)C[C@H]2[C@H]3[C@H]([C@@H](O)C[C@@]21C)[C@@]1(C)C=CC(=O)C=C1C[C@H]3Cl`, the fold change permeability was 1.5 (active).

In the case of `COc1ccc(-c2ccc(N)[n+](CCCC(=O)O)n2)cc1`, the fold change permeability is 0.8.

`C[n+]1cc2c3c(ccc2c2ccc4cc5c(cc4c21)OCO5)OCO3`: the fold change permeability was 2.1 (active).

`O=C(O)c1cccnc1C(=O)O`: the fold change permeability is 1.1.

For `CC(C)=CCc1cc2c(cc1O)oc(=O)c1c3ccc(O)cc3oc21`, the fold change permeability was 1.4 (active).
